Screens (PubChem)
Vc quorum ag: induces V. cholerae light production without autoinducers | V. cholerae BH1578 lux reporter, luminescence, 6 h | activation, % at 18.7 µM | hit rate 0.16% among 350,000 | AID 588436; in the data active means activation mostly above about 9.7%, no sharp cut-off
GDH-TPI counter-1: counter-screen for M. tuberculosis FBA inhibitors: GDH-TPI coupled enzymes; GDH-TPI coupled enzyme counterscreen, NADH absorbance; inhibition, % at 4.8 µM; hit rate 1.2% among 360,000; AID 588335; in the data active means inhibition above about 30%;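 further: 0% = DMSO wells and 100% = wells lacking the enzyme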
Mtb FBA inh: inhibitors of M. tuberculosis fructose-bisphosphate aldolase; P9WQA3; purified M. tuberculosis FBA, fluorescence read-out; inhibition, % at 1 µM; hit rate 2.3% among 360,000; AID 588726;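 further: 0% = vehicle and 100% = reference inhibitor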
Target sequence (P9WQA3 whole entry, looked up): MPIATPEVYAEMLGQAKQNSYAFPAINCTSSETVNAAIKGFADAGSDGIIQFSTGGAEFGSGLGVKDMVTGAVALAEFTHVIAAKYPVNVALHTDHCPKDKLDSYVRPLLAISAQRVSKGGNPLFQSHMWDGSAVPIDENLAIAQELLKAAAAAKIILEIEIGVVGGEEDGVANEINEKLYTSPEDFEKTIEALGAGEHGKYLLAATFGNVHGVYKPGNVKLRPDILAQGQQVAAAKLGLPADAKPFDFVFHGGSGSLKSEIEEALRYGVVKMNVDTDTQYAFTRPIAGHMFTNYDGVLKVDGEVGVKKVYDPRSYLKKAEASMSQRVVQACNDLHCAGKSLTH
Mtb BioA inh: inhibitors of Mycobacterium tuberculosis BioA enzyme | inhibition, % at 9.99 µM | hit rate 0.096% among 360,000 | purified M. tuberculosis BioA enzyme, plate reader | AID 602481; in the data active means inhibition above about 40%
Mtb FBA confirm: Mtb FBA inhibition, confirmed | inhibition, % at 1 µM | hit rate 78% among 5,600 | purified M. tuberculosis FBA, fluorescence read-out | AID 651616 | shares compounds with Mtb FBA inh;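 further: 0% = vehicle wells and 100% = reference inhibitor wells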
GDH-TPI counter-2: inhibits GDH-TPI coupling enzymes, flagging Mtb FBA hits; GDH-TPI coupled enzyme counterscreen, fluorescence; AID 652141; shares compounds with Mtb FBA inh; hit rate 81% among 5,600; inhibition, % at 1 µM; in the data active means inhibition above about 10%
* = called active by the depositor; i = inactive; / = not tested or not shown. Compounds with a hit are over-represented: about 3% of the library has one in this group of screens. Unless noted, no stated cut-off is given here; in the data, active means inhibition above about 27%; inactive means the rest.

SMILES	Vc quorum ag	GDH-TPI counter-1	Mtb FBA inh	Mtb BioA inh	Mtb FBA confirm	GDH-TPI counter-2
O=C(Cc1ccccc1)Nc1nnc(-c2cccs2)s1	i	23	68*	1	106*	83*
CC1CCN(c2oc(-c3ccc(F)cc3)nc2C#N)CC1	-1	9	97*	2	-1	-2
CCOC(=O)c1cnc(SCC(=O)OCC(=O)N(CC)C2CCS(=O)(=O)C2)nc1N (configuration not stated)	0	12	-4	/	/	/
O=S(=O)(Nc1nc2ccccc2nc1NCC1CCCO1)c1ccc(F)cc1 (configuration not stated)	i	28	9	0	/	/
Cn1c(=O)c2cc(NC(=S)NC3CC3)ccc2n1Cc1ccccc1	i	3	41*	6	7	-1
CCN(CC)CCNC(=O)c1cc(-c2ccco2)nc2ccccc12	-3	5	82*	/	152*	129*
C[C@H](CO)N1C[C@H](C)[C@@H](CN(C)S(=O)(=O)c2cn(C)cn2)Oc2cc(C#Cc3ccccc3)ccc2S1(=O)=O	/	/	/	-3	/	/
